Assay [1] is described as follows: NCI Yeast Anticancer Drug Screen. Data for the rad50 strain (AID 155).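 Further: 0% = growth of vehicle-only cultures of the same strain.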 Conditions: S. cerevisiae rad50 strain growth inhibition, active compounds read high. Summed up: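 Relative growth inhibition (compound vs vehicle) was measured in yeast with a defined repair-gene alteration.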
Assay [2] in a line: NCI Yeast Anticancer Drug Screen. Data for the mec2-1 strain (AID 157). Conditions: S. cerevisiae mec2-1 strain, active compounds read high. Summed up: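 Growth inhibition is read against vehicle-treated controls after compound exposure of the mec2-1 yeast strain, which is defective in DNA damage repair or cell cycle control.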
Assay [3] in a line: NCI Yeast Anticancer Drug Screen. Data for the sgs1 mgt1 strain (AID 161).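 Further: 0% = growth of cultures given vehicle only.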 Conditions: S. cerevisiae sgs1 mgt1 strain, active compounds read high. Put shortly: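 Compounds are added to genetically altered yeast, and growth is compared with cultures given vehicle alone to give percent inhibition.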
Assay [4] can be described thus: NCI Yeast Anticancer Drug Screen. Data for the cln2 rad14 strain (AID 165).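 Further: 0% = growth equal to vehicle treated cultures.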 Particulars: S. cerevisiae cln2 rad14 strain, active compounds read high. Put shortly:
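Growth inhibition, relative to vehicle-treated controls, is the read-out. The test organism is a yeast strain with defined genetic alterations, cln2 rad14.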

Assay [5] can be described thus: NCI Yeast Anticancer Drug Screen. Data for the bub3 strain (AID 167). Conditions: S. cerevisiae bub3 mutant strain, active compounds read high. Put shortly: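 Screening used yeast with an engineered genetic alteration affecting cell cycle control. Compound-exposed cultures were compared with vehicle cultures, and reduced growth was taken as inhibition.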
Assay [6] in a line: NCI Yeast Anticancer Drug Screen. Data for the mlh1 rad18 strain (AID 175). Particulars: S. cerevisiae mlh1 rad18 strain growth inhibition, active compounds read high. Summed up: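 Cells of a genetically altered yeast strain, deficient in DNA damage repair, were treated with compound. Their growth was then compared with that of vehicle-treated cultures to give inhibition.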
[7] abbreviates: at 5.0 µM (retest, dose inferred, filed as 0.5).
The mark [8] stands for this setting: at 50.0 µM (retest, dose inferred, filed as 5.0).

Compounds without any hit were thinned out: in the full panel of roughly 79,000, 15% have a hit. A number with no mark means an inactive call. Active and inactive are the calls of the source. No stated cut-off is given here; in the data, active means growth inhibition above about 70%; inactive means the rest.

These results are taken from PubChem BioAssay (NCI).

Regarding `CCCC(=O)OCc1cc(=O)n(C)c2c3c4c(cc12)c(C)cc(=O)n4CO3`, the growth inhibition was 86% (active) in assay [1] (setting [7]); 99% (active) in assay [1] (setting [8]); 25% in assay [1] (at 50.0 µM); 58% in assay [2] (setting [7]); 100% (active) in assay [2] (setting [8]); -11.2% in assay [2] (at 50.0 µM). Also, the growth inhibition was 79% (active) in assay [3] (setting [7]); 100% (active) in assay [3] (setting [8]); 22.8% in assay [3] (at 50.0 µM); 63% in assay [4] (setting [7]); 99% (active) in assay [4] (setting [8]); 13.6% in assay [4] (at 50.0 µM). For the same molecule, the growth inhibition in assay [5] (setting [7]) was 84% (active); in assay [5] (setting [8]), 98% (active); in assay [5] (at 50.0 µM), -11%; in assay [6] (setting [7]) it was 83% (active); in assay [6] (setting [8]) it was 99% (active); in assay [6] (at 50.0 µM), 22.4%.
Consider `Cc1ccc(N2C(=O)C(Cl)=C(Cl)C2=O)cc1`, for which the growth inhibition in assay [1] (setting [7]) was 11%; in assay [1] (setting [8]) it was 99% (active); in assay [1] (at 50.0 µM), 99.3% (active); in assay [2] (setting [7]) it was 12%; in assay [2] (setting [8]) it was 100% (active); in assay [2] (at 50.0 µM), 99.4% (active). For the same molecule, the growth inhibition was 20% in assay [3] (setting [7]); 100% (active) in assay [3] (setting [8]); 99.5% (active) in assay [3] (at 50.0 µM); 8% in assay [4] (setting [7]); 99% (active) in assay [4] (setting [8]); 98.8% (active) in assay [4] (at 50.0 µM). For the same molecule, the growth inhibition in assay [5] (setting [7]) was 16%; in assay [5] (setting [8]) it was 99% (active); in assay [5] (at 50.0 µM) it was 99.3% (active); in assay [6] (setting [7]) it was 14%; in assay [6] (setting [8]) it was 100% (active); in assay [6] (at 50.0 µM), 97.5% (active).
For `CCCC/C=C(/CCCNCCc1ccccc1)[Si](C)(C)C`, the growth inhibition is 88% (active) in assay [1] (setting [7]); 98% (active) in assay [1] (setting [8]); 90.4% (active) in assay [1] (at 50.0 µM); 90% (active) in assay [2] (setting [7]); 99% (active) in assay [2] (setting [8]); 93% (active) in assay [2] (at 50.0 µM). Also, the growth inhibition in assay [3] (setting [7]) is 98% (active); in assay [3] (setting [8]) it was 99% (active); in assay [3] (at 50.0 µM), 93.4% (active); in assay [4] (setting [7]), 89% (active); in assay [4] (setting [8]), 99% (active); in assay [4] (at 50.0 µM), 91.5% (active). Moreover, the growth inhibition in assay [5] (setting [7]) was 98% (active); in assay [5] (setting [8]), 99% (active); in assay [5] (at 50.0 µM) it was 91.5% (active); in assay [6] (setting [7]) it was 97% (active); in assay [6] (setting [8]), 99% (active); in assay [6] (at 50.0 µM), 90.9% (active).
`CCCCCOC(=O)CSC#N`: the growth inhibition in assay [1] (setting [7]) is 93% (active); in assay [1] (setting [8]), 99% (active); in assay [1] (at 50.0 µM), 98.7% (active); in assay [2] (setting [7]) it was 97% (active); in assay [2] (setting [8]), 99% (active); in assay [2] (at 50.0 µM) it was 99% (active). Moreover, the growth inhibition was 96% (active) in assay [3] (setting [7]); 98% (active) in assay [3] (setting [8]); 98.8% (active) in assay [3] (at 50.0 µM); 79% (active) in assay [4] (setting [7]); 99% (active) in assay [4] (setting [8]); 98.5% (active) in assay [4] (at 50.0 µM). Moreover, the growth inhibition in assay [5] (setting [7]) was 96% (active); in assay [5] (setting [8]) it was 99% (active); in assay [5] (at 50.0 µM) it was 98.7% (active); in assay [6] (setting [7]) it was 91% (active); in assay [6] (setting [8]), 99% (active); in assay [6] (at 50.0 µM) it was 98.8% (active).
Take `Cc1cc(NCCCCCCCCCC[n+]2c(C)cc(N)c3ccccc32)c2ccccc2n1`: the growth inhibition in assay [1] (setting [7]) was 71% (active); in assay [1] (setting [8]), 99% (active); in assay [1] (at 50.0 µM), 89.8% (active); in assay [2] (setting [7]), 94% (active); in assay [2] (setting [8]), 99% (active); in assay [2] (at 50.0 µM), 92.2% (active). Further, the growth inhibition in assay [3] (setting [7]) is 97% (active); in assay [3] (setting [8]), 99% (active); in assay [3] (at 50.0 µM) it was 91.5% (active); in assay [4] (setting [7]) it was 95% (active); in assay [4] (setting [8]), 99% (active); in assay [4] (at 50.0 µM), 90% (active). Moreover, the growth inhibition in assay [5] (setting [7]) was 96% (active); in assay [5] (setting [8]), 99% (active); in assay [5] (at 50.0 µM) it was 90.9% (active); in assay [6] (setting [7]) it was 95% (active); in assay [6] (setting [8]), 99% (active); in assay [6] (at 50.0 µM), 90.6% (active).
Consider `COC(=O)c1ccc(C)cc1CC1Cc2cc(C)ccc2C1=O` (configuration not stated), for which the growth inhibition was 5% in assay [1] (setting [7]); 54% in assay [1] (setting [8]); 36.1% in assay [1] (at 50.0 µM); -21% in assay [2] (setting [7]); 56% in assay [2] (setting [8]); 56.1% in assay [2] (at 50.0 µM). Further, the growth inhibition in assay [3] (setting [7]) was -31%; in assay [3] (setting [8]), 68%; in assay [3] (at 50.0 µM), 73.9% (active); in assay [4] (setting [7]), 21%; in assay [4] (setting [8]), 53%; in assay [4] (at 50.0 µM) it was 71.8% (active). In addition, the growth inhibition is -34% in assay [5] (setting [7]); 49% in assay [5] (setting [8]); 64.2% in assay [5] (at 50.0 µM); -12% in assay [6] (setting [7]); 85% (active) in assay [6] (setting [8]); 70.7% (active) in assay [6] (at 50.0 µM).
As for `CCOC(=O)CC[P+](Cc1ccccc1)(c1ccccc1)c1ccccc1`, the growth inhibition was -32% in assay [1] (setting [7]); 14% in assay [1] (setting [8]); 64.9% in assay [1] (at 50.0 µM); 0% in assay [2] (setting [7]); 0% in assay [2] (setting [8]); -1.5% in assay [2] (at 50.0 µM). Further, the growth inhibition is 2% in assay [3] (setting [7]); 3% in assay [3] (setting [8]); 12.7% in assay [3] (at 50.0 µM); 4% in assay [4] (setting [7]); -2% in assay [4] (setting [8]); -15.4% in assay [4] (at 50.0 µM). In addition, the growth inhibition was 1% in assay [5] (setting [7]); 4% in assay [5] (setting [8]); 18.4% in assay [5] (at 50.0 µM); 7% in assay [6] (setting [7]); 21% in assay [6] (setting [8]); 11% in assay [6] (at 50.0 µM).
For `COc1ccc(C2Oc3ccc(Cl)cc3C=C2[N+](=O)[O-])cc1` (configuration not stated), the growth inhibition in assay [1] (setting [7]) was 99% (active); in assay [1] (setting [8]), 93% (active); in assay [1] (at 50.0 µM), 80.4% (active); in assay [2] (setting [7]) it was 99% (active); in assay [2] (setting [8]), 95% (active); in assay [2] (at 50.0 µM), 87.1% (active). Also, the growth inhibition in assay [3] (setting [7]) was 99% (active); in assay [3] (setting [8]), 95% (active); in assay [3] (at 50.0 µM), 82.5% (active); in assay [4] (setting [7]) it was 99% (active); in assay [4] (setting [8]), 93% (active); in assay [4] (at 50.0 µM), 83.2% (active). Moreover, the growth inhibition is 99% (active) in assay [5] (setting [7]); 94% (active) in assay [5] (setting [8]); 84.4% (active) in assay [5] (at 50.0 µM); 99% (active) in assay [6] (setting [7]); 95% (active) in assay [6] (setting [8]); 79% (active) in assay [6] (at 50.0 µM).
With `BrC1=CC(Br)=C2N=C(C(Br)(Br)Br)N=C3N=C(C(Br)(Br)Br)N=C1N32`, the growth inhibition was 27% in assay [1] (setting [7]); 97% (active) in assay [1] (setting [8]); 99% (active) in assay [1] (at 50.0 µM); 15% in assay [2] (setting [7]); 98% (active) in assay [2] (setting [8]); 99.5% (active) in assay [2] (at 50.0 µM). For the same molecule, the growth inhibition in assay [3] (setting [7]) was 20%; in assay [3] (setting [8]) it was 99% (active); in assay [3] (at 50.0 µM), 99.8% (active); in assay [4] (setting [7]) it was 5%; in assay [4] (setting [8]) it was 97% (active); in assay [4] (at 50.0 µM) it was 98.2% (active). For the same molecule, the growth inhibition in assay [5] (setting [7]) was 0%; in assay [5] (setting [8]), 97% (active); in assay [5] (at 50.0 µM) it was 99.2% (active); in assay [6] (setting [7]), 30%; in assay [6] (setting [8]), 97% (active); in assay [6] (at 50.0 µM) it was 99% (active).
